Screens as filed in PubChem.
Only some compounds are listed: those with a hit (about 19% of all), similar ones and a draw of the others.
IL-1B inflam inh: qHTS for Inhibitors of Inflammasome Signaling: IL-1-beta AlphaLISA Primary Screen | THP-1 LPS/ATP IL-1B secretion, AlphaLISA, 16 h; hits give low values | activity change, % at 57.5 µM | 4.7% of 360,000 active; in the data active = activity change below about -50%; inconclusive = mostly about -30% to -49%
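THP-1 cells pretreated 1 hr with compounds (up to 57.5 uM final), then stimulated with LPS (250 ng/mL final) plus ATP (1.25 mM final); secreted IL-1B measured by AlphaLISA after 16 hr, decreased signal indicating inhibition.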
HT1080 IDH1KD tx: qHTS for induction of synthetic lethality in tumor cells producing 2HG: qHTS for the HT-1080-IDH1KD cell line; 2% of 360,000 active; Potency, µM (highest dose often 46.1 µM), for inactives: at the highest dose activity, negative = toxicity, usual class: cytotoxic; AID 686971, 2013; HT-1080 IDH1 knockdown viability, ATP luminescence, 48 h;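 also: potency is read from the fitted curve at half-maximal effect; 0% = DMSO wells and -100% = cell-free medium wells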
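Luminescent ATP read-out (CellTiter-Glo, 10 min at room temperature) after 48 h compound exposure at 37 °C gave viability of IDH1-knockdown HT-1080 cells. Activity was normalised to DMSO and cell-free wells, then fitted as concentration-response curves.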
TDP1 cell CPT: qHTS for Inhibitors of human tyrosyl-DNA phosphodiesterase 1 (TDP1): qHTS in cells in presence of CPT | chicken DT40 Tdp1-/-;hTDP1 cells + 20 nM CPT, ATP luminescence, 48 h | Potency, µM (top dose mostly 46.2 µM), without a hit: top-dose activity change, negative = growth inhibition, actives largely listed as inhibitors | 12% of 420,000 active | AID 686979, 2013; also: potency is read from the fitted curve at half-maximal effect; nearly all actives have a fitted effect of over 55% in size
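Cell growth measured by CellTiter-Glo luminescence after a minimum 48 h, 37 C compound exposure with 20 nM CPT in Tdp1-knockout DT40 cells stably expressing hTDP1, seeded 400/well; qHTS titration format.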
TDP1 cell noCPT: qHTS for Inhibitors of human tyrosyl-DNA phosphodiesterase 1 (TDP1): qHTS in cells in absence of CPT; DT40 Tdp1-/- hTDP1 cells, no CPT, ATP luminescence, 48 h; Potency, µM (series often up to 46.2 µM), for inactives: at the top dose activity change, negative = growth inhibition, hits mostly inhibitors; 15% of 420,000 active; also: potency is read from the fitted curve at half-maximal effect; nearly all actives have a fitted effect of over 55% in size
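Readout: luminescence from CellTiter-Glo after 30 min in the dark at RT. Cells: DT40 Tdp1-/- with stable hTDP1, 400/well. Exposure: compounds alone, ≥48 hr, 37 °C.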
HT1080-NT tox: qHTS for induction of synthetic lethality in tumor cells producing 2HG: qHTS for the HT-1080-NT fibrosarcoma cell line; Potency, µM (series often up to 46.1 µM), for the others: at the highest dose activity, negative = less viability, hits mostly cytotoxic; 1.6% of 360,000 active; HT-1080-NT fibrosarcoma viability, CellTiter-Glo ATP luminescence, 48 h;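 also: NT is the 2HG producing partner of a matched IDH1 knockdown line; potency is read from the fitted curve at half-maximal effect; 0% = DMSO-treated cells and -100% = media-only wells without cells; nearly all actives have a fitted effect of over 55% in size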
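HT-1080-NT; 750 cells/well; 5% FBS RPMI; 48 h compound, 37 degrees C; CellTiter-Glo luminescence; curve fitting and curve-class assignment.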
Starred values were filed as active, the others as inactive; ? = inconclusive; . = no result given. Unless noted, calls follow the shape of the dose curve; as a rule, active = well fitted curve in the direction sought with a large enough effect; inconclusive = small, poorly fitted or top-dose-only effect, or another doubt; inactive = no such curve, though single readings can be large; an effect the other way counts as inactive or inconclusive. Unless noted, % is scaled to controls: 0 for no effect and ±100 for the full control effect.

SMILES	IL-1B inflam inh	HT1080 IDH1KD tx	TDP1 cell CPT	TDP1 cell noCPT	HT1080-NT tox
CN1CCc2c(sc(NC(=O)c3ccc(S(=O)(=O)N4CCOCC4)cc3)c2C(N)=O)C1	9.7	-1.9%	-22.3%	-30.0%	4.4%
Nc1nc(Sc2c([N+](=O)[O-])cc(C(F)(F)F)cc2[N+](=O)[O-])n[nH]1	-99.5*	?	7.31µM*	20.6µM*	?
CCCNc1nc2c(c(=O)n(C)c(=O)n2C)n1Cc1cccc(C)c1	14.0	-8.2%	7.31µM*	5.8µM*	?
CCN(CC)S(=O)(=O)c1ccc(NC(=O)C(C)N(c2ccc(OC)cc2)S(C)(=O)=O)cc1 (configuration not stated)	-14.6	-1.9%	?	17.8µM*	0.6%
COC(=O)Cn1c(CN2CCN(c3ccc(F)cc3)CC2)nc2c1c(=O)n(C)c(=O)n2C	47.4	-14.2%	2.31µM*	1.84µM*	-24.9%
Cc1cc2ccccn2c1C(=O)c1nc(N2CCOCC2)ncc1Cl	-10.6	33.8%	-15.2%	-26.2%	-3.5%
Cc1cccc(OCCCSc2nc3ccccc3[nH]2)c1	-14.3	-18.6%	?	-12.9%	-3.5%
Cc1ccc2cc(C#N)c(N3CCCN(S(=O)(=O)c4ccccc4)CC3)nc2c1C	21.8	-15.7%	-8.7%	-13.0%	-6.5%
O=C(/C=C/c1ccccc1)OCCCCN=C1NS(=O)(=O)c2ccccc21	91.1	-7.7%	9.2µM*	25.9µM*	-6.6%
COc1cc(CNc2ccc(S(N)(=O)=O)cc2)ccc1OCc1ccccc1F	-7.1	-9.8%	18.4µM*	?	-2.4%
CCc1ccc2[nH]c(=O)c(CN(Cc3ccc4c(c3)OCO4)C(=O)c3ccco3)cc2c1	-21.6	-6.2%	23.1µM*	?	-6.3%
CCN1C(=O)c2cccc3cccc1c23	36.5	1.0%	29.1µM*	?	1.6%
Cc1ccc2c(CC(=O)Nc3ccc(S(=O)(=O)N4CCCCC4)cc3)coc2c1C	.	.	13µM*	14.6µM*	.
COc1cccc(CNC(=O)C2CCC(CNS(=O)(=O)c3ccc4c(c3)CCCC(=O)N4)CC2)c1 (configuration not stated)	.	.	-24.9%	-22.2%	.
FC(F)(F)c1ccccc1Cc1c(-c2ccco2)nc2ccc(Br)cn12	-28.1	?	?	?	?
CCn1c(NCc2ccccc2NS(=O)(=O)c2ccc(C)cc2)nc2ccccc21	-12.6	-30.0%	16.4µM*	18.4µM*	-25.3%
Cc1ccc(-c2csc(NC(=O)c3ccc([N+](=O)[O-])o3)n2)cc1	-105.7*	-27.3%	?	?	3.7%
CCN(CC(=O)Nc1c(F)cccc1F)C(=O)CCCN1C(=O)c2cccc3cccc(c23)C1=O	-50.9*	0.1%	?	?	0.7%
C=CCN(C(=O)CCC(=O)O)C1CC(=O)N(c2ccc(OC)cc2)C1=O (configuration not stated)	31.5	16.6%	2.5%	-1.9%	14.0%
O=C(c1ccoc1)N1CCN(c2cc(-c3ccccc3)nc3cc(-c4ccc(Br)cc4)nn23)CC1	11.6	-1.9%	11.6µM*	5.8µM*	1.7%
CC1Cc2nc(SCC(=O)N3CCN(c4ccccc4)CC3)n(C)c(=O)c2S1 (configuration not stated)	-2.3	-5.0%	?	13µM*	1.9%
CSCCC(NS(=O)(=O)c1ccc(C)c(C(=O)O)c1)C(=O)O (configuration not stated)	12.6	12.7%	-12.2%	-17.9%	12.5%
CN(C(=O)COC(=O)CNC(=O)c1ccccc1F)C1CCCCC1	9.9	-10.1%	-3.6%	11.8%	-7.7%
COc1ccc(NC(=O)c2nc3ccccc3s2)cc1	-24.8	-6.9%	25.5%	-20.9%	0.1%
CCCOc1ccc(/C=N/O)cc1	-19.7	8.9%	-6.1%	-2.1%	7.5%
Cc1sc(NC(=O)c2ccco2)c(C(c2cccnc2)N2CCN(C)CC2)c1C (configuration not stated)	-4.2	-9.8%	20.6µM*	11.6µM*	-28.6%
CCc1nc2c(OCc3ccccc3C(=O)OC)cccn2c1N(C)C(=O)Nc1ccccc1OC	-26.6	-29.9%	?	?	-7.2%
